Measured values taken from PubChem BioAssay (NCATS).
Results filed as inconclusive are left out. The source made the active and inactive calls. Calls follow the shape of the dose curve; as a rule, active = well fitted inhibition curve with a large enough effect; inconclusive = small, poorly fitted or top-dose-only effect; inactive = flat fitted curve, though single readings scatter.

Tests used:
Experiment in all cases: qHTS profiling for inhibitors of Plasmodium falciparum proliferation (AID 504749); also: nearly all actives have a fitted effect of over 60% in size
Conditions in all cases: P. falciparum in erythrocytes, SYBR Green DNA, 72 h; series mostly up to 28.7 µM
CP335 = test system: CP335
Outline: (§1)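 P. falciparum-infected erythrocytes (0.3% parasitemia, 2.5% hematocrit final) were exposed to compounds for 72 h at 37 C in 5% CO2, then lysed with SYBR Green buffer overnight at room temperature; parasite DNA fluorescence was normalized to artemisinin and DMSO controls.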

DFO2036 = test system: DFO2036
Outline: as §1

DIV14 = test system: DIV14
Outline: as §1

DIV17 = test system: DIV17
Outline: as §1

DIV30 = test system: DIV30
Outline: as §1

Dd2 = test system: Dd2
Outline: as §1

ECU = test system: ECU
Outline: as §1

FAB9 = test system: FAB9
Outline: as §1

GB4 = test system: GB4
Outline: as §1

HB3 = test system: HB3
Outline: as §1

ICS = test system: ICS
Outline: as §1

JCK = test system: JCK
Outline: as §1

N140 = test system: N140
Outline: as §1

P93_24 = test system: P93_24
Outline: as §1

P94_40 = test system: P94_40
Outline: as §1

PAD = test system: PAD
Outline: as §1

PC15 = test system: PC15
Outline: as §1

PC26 = test system: PC26
Outline: as §1

SC27B = test system: SC27B
Outline: as §1

PC49 = test system: PC49
Outline: as §1

Measured: Potency
Potency is read from the fitted curve at half-maximal effect.

CN1CCN(C(=O)O[C@H]2c3nccnc3C(=O)N2c2ccc(Cl)cn2)CC1
not listed: PC49
inactive: all other assays above

CN1C[C@H](CNC(=O)OCc2ccccc2)C[C@@H]2c3cccc4c3c(cn4C)C[C@H]21
active: CP335 6.75 µM | DFO2036 8.91 µM | DIV14 8.49 µM | DIV17 15.1 µM | DIV30 15.1 µM | Dd2 7.94 µM | ECU 11.2 µM | GB4 8.49 µM | ICS 7.08 µM | N140 12.6 µM | P93_24 5.01 µM | P94_40 6.31 µM | PC26 13.5 µM
inactive: FAB9 | JCK | PC49

CC(=O)Nc1cc([As](=O)(O)O)ccc1O
inactive: all assays above

COc1ccccc1N1CCNCC1
inactive: all assays above

CCCC1CCCCN1 (stereo not given)
inactive: all assays above

CCOP(=S)(OCC)Oc1cc(C)nc(C(C)C)n1
inactive: all assays above

CCCC(C)(COC(N)=O)COC(=O)NC(C)C (stereo not given)
inactive: all assays above

Oc1ccccc1-c1ccccc1
inactive: all assays above

CC1OC(C)OC(C)O1 (stereo not given)
inactive: all assays above

Cc1ccc(S(=O)(=O)N[C@@H](CCCCN)C(=O)CCl)cc1
active: ICS 12.6 µM | P93_24 10 µM | P94_40 11.2 µM | PAD 12.6 µM
inactive: DIV30 | FAB9 | PC15 | PC26

CC[C@@H](CO)NC(=O)[C@@H]1C=C2c3cccc4[nH]cc(c34)C[C@H]2N(C)C1
not listed: CP335
inactive: all other assays above

CC(C)(C)CC(C)(C)c1ccc(O)cc1
inactive: CP335 | DFO2036 | DIV30 | FAB9 | JCK | N140 | P93_24 | PAD | PC15 | PC26 | SC27B

O=C(O)c1ccc2[nH]cc(CCCCN3CC=C(c4ccccc4)CC3)c2c1
not listed: DIV14
inactive: all other assays above

CCN(CC)CCOC(=O)C(O)(c1ccccc1)c1ccccc1
not listed: CP335 | DIV14
inactive: all other assays above
